15-hLO inh: qHTS Assay for Inhibitors of 15-hLO (15-human lipoxygenase) | Potency, µM (highest dose often 57.1 µM), without a hit: at the top dose activity change, negative = inhibition, most hits filed as inhibitors | purified 15hLO-1, xylenol orange hydroperoxide absorbance | AID 887, 2007 | actives 1.4% (n = 74,000) | Polyunsaturated fatty acid lipoxygenase ALOX15 (Homo sapiens), P16050; note: potency is the fitted concentration of half-maximal effect; % is set by controls: 0 for no effect and ±100 for the full control effect; nearly all actives have a fitted effect of over 55% in size
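Quantitative HTS in 25 mM Hepes pH 7.5 containing 0.01% Triton X-100: human 15hLO-1 at 40 nM, arachidonic acid at 50 uM, 6 min turnover. Product quantified via ferrous oxidation/xylenol orange, 573:405 nm absorbance ratio.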
ERK AVP block: qHTS Assay for Inhibitors of the ERK Signaling Pathway using a Homogeneous Screening Assay; HEK293-V1b, vasopressin-stimulated pERK AlphaScreen; Potency, µM (series often up to 57.5 µM), for inactives: top-dose activity, negative = inhibition, usual class: inhibitors; actives 0.99% (n = 72,000); AID 995, 2007; note: potency is the fitted concentration of half-maximal effect; % is set by controls: 0 for no effect and ±100 for the full control effect; nearly all actives have a fitted effect of over 55% in size
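HEK293 cells stably expressing V1b receptor, seeded overnight in 1% FBS, were treated with compounds for 30 min at 37C, then stimulated 5 min with 25 nM vasopressin; phospho-ERK read by AlphaScreen SureFire after lysis.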
TSHR agonist: qHTS Assay for Agonists of the Thyroid Stimulating Hormone Receptor | Thyrotropin receptor (Homo sapiens), P16473 | HEK293-CNG-TSHR cells (CNG channel as cAMP sensor), membrane potential dye, cAMP | Potency, µM (doses to about 57.1 µM), for inactives: top-dose activation, usual class: activators | actives 0.48% (n = 73,000) | AID 926, 2007; active = well fitted activation curve with a large enough effect in the main read-out, with a control signal flat, not every such curve was filed as active; inconclusive = small, poorly fitted or top-dose-only effect, or a change in a side signal; inactive = no such curve, though single readings can be large or run the other way; % of control where 0% means no effect;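 note: the control signal comes from parental cells without the receptor; potency is the fitted concentration of half-maximal effect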
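HEK 293 cells stably expressing TSHR and a cAMP-gated CNG channel; parental CNG-only cells as counterscreen. Cells preloaded 60 min with membrane potential dye plus 100 uM RO 20-1724, then compound 30 min; fluorescence read at 590 nm.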
Casp1 inh: qHTS Assay for Allosteric/Competitive Inhibitors of Caspase-1. AID 900, 2007. actives 0.03% (n = 75,000). Caspase-1 enzyme, Ac-WEHD-AFC fluorogenic rate. Potency, µM (highest dose often 57.5 µM), for the others: at the top dose activity change, negative = inhibition, most hits filed as inhibitors;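 note: potency is the fitted concentration of half-maximal effect; plate controls were vehicle for no effect and no substrate for full effect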
Casp7 inh: qHTS Assay for Allosteric/Competitive Inhibitors of Caspase-7; Potency, µM (doses to about 57.5 µM), for inactives: at the highest dose activity change, negative = inhibition, hits mostly inhibitors; actives 0.02% (n = 75,000); recombinant caspase-7, Ac-DEVD-AFC fluorescence rate; active = well fitted inhibition curve with a large enough effect in the main read-out, with a control signal flat, not every such curve was filed as active; inconclusive = small, poorly fitted or top-dose-only effect, or a change in a side signal; note: potency is the fitted concentration of half-maximal effect; % of control where 0% means no effect
HEK293 cAMP cs: qHTS Assay for Agonists of the Thyroid Stimulating Hormone Receptor: Activators of Intracellular cAMP Concentrations in Parental HEK 293; parental HEK293 CNG cAMP sensor, membrane potential fluorescence; Potency, µM (top dose mostly 57.1 µM), inactives show at the top dose activation, most hits filed as activators; actives 2.5% (n = 73,000); AID 938, 2007; note: potency is the fitted concentration of half-maximal effect; % of control where 0% means no effect; nearly all actives have a fitted effect of over 55% in size
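Parental HEK 293 cells stably expressing a cAMP-gated CNG channel were loaded with membrane potential dye containing 100 uM RO 20-1724 for 60 min. Compound added for 30 min; depolarization read as fluorescence intensity at 590 nm.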
HEK293 cAMP cnt: Confirmation Concentration-Response Assay for Agonists of the Thyroid Stimulating Hormone Receptor: Activators of Intracellular cAMP Concentrations in Parental HEK 293; shares compounds with TSHR agonist; parental HEK293 CNG biosensor, cAMP membrane potential fluorescence; activity change, negative = inhibition, % at 32.9 µM; 150 tested, under 10 active
Starred values were filed as active, the others as inactive; ? = inconclusive; / = no result given; ! = repeats disagree; [ ] = remark or other dose. The list is not random: actives were taken first. Their share in the collection is about 4.8%. Unless noted, calls come from the whole dose curve; as a rule, active = well fitted curve in the direction sought with a large enough effect; inconclusive = small, poorly fitted or top-dose-only effect, or another doubt; inactive = no such curve, though single readings can be large; an effect the other way counts as inactive or inconclusive.

SMILES	15-hLO inh	ERK AVP block	TSHR agonist	Casp1 inh	Casp7 inh	HEK293 cAMP cs	others
NC(=O)CN1C[C@@H](O)CC1=O	7%	4%	4%	0%	-3%	28%
CC(C)C(=O)c1cn(Cc2ccccc2C#N)c2ccccc12	-7%	-8%	?	3%	-5%	25µM*
O=C(Oc1ccccc1)N1CCC[C@@]2(CCN(Cc3cc(C(F)(F)F)cc(C(F)(F)F)c3)C2)C1	-2%	9%	?	-3%	-1%	16µM*
COc1ccc2c(c1)CC1(CN2C)C(=O)NC(=O)N(CCc2ccccc2)C1=O (stereo not given)	16µM*	0%	-4%	?	-25%	2%
O=c1[nH]c(=O)n(Cc2ccco2)c(O)c1C=NC1CC1	-8%	-12%	/	-1%	-1%	8%	HEK293 cAMP cnt=5
C/C=C1\C[C@H](C)[C@](O)(CO)C(=O)OCC2=CCN3CC[C@@H](OC1=O)[C@@H]23	/	/	8%	/	/	9%
COc1cc(CN2C(=O)NC(=O)C3(Cc4cc(C)ccc4N(C)C3)C2=O)cc(OC)c1 (stereo not given)	-14%	-6%	0%	-2%	-1%	-7%
CN(C)c1ccc(CN2CC=C(c3ccc(F)cc3)CC2)cc1	-2%	?	-9%	-2%	-1%	-9%	HEK293 cAMP cnt=6[25.6 µM]
CC(=O)c1c(O)n(C)c(=S)n(-c2ccccc2)c1=O	-11%	-1%	?	-1%	0%	1µM*
CC(C)c1ccc2c(c1)CC[C@@H]1[C@@](C)(CN)CCC[C@@]21C	/	/	?	/	/	-30%
CN(N=O)c1ccc(O)c(O)c1	16µM*	-7%	-15%	3%	0%	8%
Cc1ccccc1C1=NCC(=O)N(CC(=O)NCc2ccco2)c2sc3c(c21)CCCC3	25µM*	3%	/	-1%	-2%	21%
O=C(O)CN1CCN(CC(=O)O)CC(=O)[O][Hg][O]C(=O)C1	0.16µM*	-20%[11.5 µM]	2%[11.4 µM]	-2%[11.5 µM]	-2%[11.5 µM]	-7%[11.4 µM]
COS(C)(=O)=O	-9%	-6%	?	-4%	1%	-28%
